Source: PubChem
This is a sample that favours compounds with a hit; in the whole collection about 8.9% have one here.
KB-V1 MDR tox: qHTS assay for MDR1-selective chemotherapeutics: Primary screen using the drug-selected MDR subline cells KB-V1; Potency, µM (doses to about 46.1 µM), usual class: cytotoxic; KB-V1 MDR cells viability, CellTiter-Glo, 72 h; AID 1347076, 2019; 3.4% of 400,000 active; also: potency is read from the fitted curve at half-maximal effect; % is scaled to controls: 0 for no effect and ±100 for the full control effect; nearly all actives have a fitted effect of over 60% in size
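Readout: CellTiter-Glo luminescence, 10 min after addition. Cells: KB-V1 MDR subline, 72 h at 37 degrees C with compound. Analysis: corrected, normalized data fitted to concentration-effect curves.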
KB-3-1 cytotox: qHTS assay for MDR1-selective chemotherapeutics: Primary screen using the parental adenocarcinoma cell KB-3-1. KB-3-1 viability, CellTiter-Glo ATP luminescence, 72 h. Potency, µM (highest dose often 46.1 µM), usual class: cytotoxic. 1.4% of 400,000 active; also: potency is read from the fitted curve at half-maximal effect; % is scaled to controls: 0 for no effect and ±100 for the full control effect; nearly all actives have a fitted effect of over 60% in size
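KB-3-1 cells, DMEM (no phenol red) + 10% FBS; compound by pin transfer, 72 h, 37 °C. Readout: CellTiter-Glo luminescence after 10 min. Data normalized, curve-fitted.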
MCF10A rereplic: A quantitative high throughput screen for small molecules that induce DNA re-replication in MCF 10a normal breast cells; MCF 10A DNA re-replication, Hoechst nuclear intensity, 48 h; Potency, µM (doses to about 46.1 µM), for inactives: at the top dose activity, positive = re-replication, hits mostly activators; 2.9% of 350,000 active; AID 624296, 2012; also: potency is read from the fitted curve at half-maximal effect; % of control where 0% means no effect; nearly all actives have a fitted effect of over 50% in size
SW480 rerep: A quantitative high throughput screen for small molecules that induce DNA re-replication in SW480 colon adenocarcinoma cells | SW480 DNA re-replication, Hoechst DNA content imaging, 48 h | 1.8% of 340,000 active | Potency, µM (top dose mostly 46.1 µM), for inactives: at the top dose re-replication activation, actives largely listed as activators; also: potency is read from the fitted curve at half-maximal effect; % of control where 0% means no effect; nearly all actives have a fitted effect of over 55% in size
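Per well, 250 cells were exposed to pinned compound for 48 hr. Nuclear DNA was visualised with Hoechst (40 min, 37 C) and total object intensity recorded by fluorescence scanning.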
DRD3 antagonist: qHTS of D3 Dopamine Receptor Antagonist: qHTS; D(3) dopamine receptor (Homo sapiens), P35462; D3R cells, DiscoveRx beta-arrestin luminescence, antagonist mode; active compounds read low; max response, negative = inhibition, %; 2.5% of 360,000 active; AID 652054, 2013; in the data active = max response below about -50%; inconclusive = no clear call, values can overlap the other calls; also: % is scaled to controls: 0 for no effect and ±100 for the full control effect
Target sequence (P35462 whole entry, looked up): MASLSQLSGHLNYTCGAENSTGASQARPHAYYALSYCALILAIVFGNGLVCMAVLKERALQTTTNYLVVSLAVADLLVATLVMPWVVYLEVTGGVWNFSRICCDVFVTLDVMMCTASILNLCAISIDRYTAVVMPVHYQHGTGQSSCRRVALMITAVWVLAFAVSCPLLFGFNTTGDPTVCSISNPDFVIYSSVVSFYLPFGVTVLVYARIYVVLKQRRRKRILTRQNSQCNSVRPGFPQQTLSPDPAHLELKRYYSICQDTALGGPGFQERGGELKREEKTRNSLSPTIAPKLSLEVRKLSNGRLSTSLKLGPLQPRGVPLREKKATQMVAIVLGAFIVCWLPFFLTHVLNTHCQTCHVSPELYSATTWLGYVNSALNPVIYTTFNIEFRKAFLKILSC
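Cells plated overnight at 1500 cells/well, then exposed to library compounds with dopamine controls for 90 minutes at 37 degrees C. DiscoveRx reagent added for 30–60 minutes at room temperature; luminescence read, quantitative HTS format.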
DRD3 agonist: qHTS of D3 Dopamine Receptor Agonist: qHTS; D3R DiscoveRx beta-arrestin cells, luminescence, 90 min; 0.58% of 410,000 active; AID 652048, 2013; max activation, %; D(3) dopamine receptor (Homo sapiens), P35462; in the data active = max activation above about 30%; also: 0% is about no effect
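Agonist mode: compounds and dopamine controls were applied to plated cells for 90 min at 37 degrees C after an overnight attachment at 1500 cells/well. Luminescent read-out followed 30 - 60 minutes at room temperature with DiscoveRx detection reagent.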
An asterisk follows results filed as active; ! = not confirmed by another sample. Unless noted, calls follow the shape of the dose curve; as a rule, active = well fitted curve in the direction sought with a large enough effect; inconclusive = small, poorly fitted or top-dose-only effect, or another doubt; inactive = no such curve, though single readings can be large; an effect the other way counts as inactive or inconclusive.

`CCc1nnc(N/N=C/c2ccc(N3CCC(C)CC3)c([N+](=O)[O-])c2)n1N` gave KB-V1 MDR tox inconclusive, KB-3-1 cytotox inactive, MCF10A rereplic inconclusive, SW480 rerep inconclusive, DRD3 antagonist -30 and DRD3 agonist -11.
`CN(CCOc1ccc(Cl)c(Cl)c1)Cc1ccccc1` gave KB-V1 MDR tox inactive, KB-3-1 cytotox inconclusive, MCF10A rereplic inconclusive, SW480 rerep -51%, DRD3 antagonist -93* and DRD3 agonist -24.
COCCCNC(=O)C1CCN(c2cc(C)nc3c(-c4ccc(OC)c(OC)c4)c(C)nn23)CC1 was read as KB-V1 MDR tox inactive, KB-3-1 cytotox inactive and DRD3 agonist 10.
For Cc1nc2c(O)c3c(c(O)c2nc1C)C1C=CC3CC1 the results were KB-V1 MDR tox inconclusive, KB-3-1 cytotox inactive, MCF10A rereplic 5.2µM*, SW480 rerep 3.3µM*, DRD3 antagonist -3 and DRD3 agonist -4.
`O=C(NCC(c1ccco1)N1CCc2ccccc2C1)c1cccc(Br)c1` (centres undefined) gave KB-V1 MDR tox inconclusive, KB-3-1 cytotox inactive, MCF10A rereplic inconclusive, SW480 rerep 3%, DRD3 antagonist 12 and DRD3 agonist -11.
`Cn1c(=O)c2[nH]c(COc3ccccc3)nc2n(C)c1=O` gave KB-V1 MDR tox inactive, KB-3-1 cytotox inactive, MCF10A rereplic inconclusive, SW480 rerep 0%, DRD3 antagonist -28 and DRD3 agonist -17.
For CCc1cc(C(=O)Nc2cc(S(=O)(=O)N3CCCCC3)ccc2N2CCN(C)CC2)sc1C the results were KB-V1 MDR tox inactive, KB-3-1 cytotox 23µM*, DRD3 antagonist -2 and DRD3 agonist -3.
For CCNC(=O)C1CCCN1S(=O)(=O)c1ccc(C)cc1 (centres undefined) the results were KB-V1 MDR tox inactive, KB-3-1 cytotox inactive, MCF10A rereplic 21µM*, SW480 rerep 0%, DRD3 antagonist 8 and DRD3 agonist 11.
For O=C(CSC1=NCCN1)Nc1cccc([N+](=O)[O-])c1 the results were KB-V1 MDR tox inactive, KB-3-1 cytotox inactive, MCF10A rereplic inconclusive, SW480 rerep 1%, DRD3 antagonist -65* and DRD3 agonist -15.
Screening CCOC(=O)c1c(C)c(-c2ccccc2)n(CC(=O)NC2CCCCC2)c1C returned KB-V1 MDR tox inactive, KB-3-1 cytotox inactive and DRD3 agonist -8.
`O=C(COc1ccc(Cl)cc1Cl)N(c1ccccn1)C1CCCCC1` gave KB-V1 MDR tox inactive, KB-3-1 cytotox inconclusive, MCF10A rereplic inconclusive, SW480 rerep 17%, DRD3 antagonist -3 and DRD3 agonist 8.
COc1ccc(OC)c(NC(=O)c2[nH]c(C)c(C(C)=O)c2C)c1 was read as KB-V1 MDR tox 16µM*, KB-3-1 cytotox inactive, MCF10A rereplic 24%, SW480 rerep -12%, DRD3 antagonist -11 and DRD3 agonist -4.
Screening CC(C)CC(NC(=O)c1cccs1)c1nnc(SCc2ccc(Cl)c(Cl)c2)n1C (centres undefined) returned KB-V1 MDR tox inconclusive, KB-3-1 cytotox inconclusive, MCF10A rereplic 18µM*, SW480 rerep 12%, DRD3 antagonist -16 and DRD3 agonist -3.
For O=C(N/N=C/c1ccc(F)cc1)c1cccc(NC(=O)c2ccc(F)cc2)c1 the results were KB-V1 MDR tox inactive, KB-3-1 cytotox inconclusive, MCF10A rereplic 21µM*, SW480 rerep 2%, DRD3 antagonist -14 and DRD3 agonist -33.
Screening CCc1ccc(N2C(=O)CN(Cc3cc(OC)c(OC)c(OC)c3)C2=S)cc1 returned KB-V1 MDR tox 7.3µM*, KB-3-1 cytotox inactive, MCF10A rereplic -15%, SW480 rerep -72%, DRD3 antagonist 102 and DRD3 agonist 5.
